In assay [1] the target is Tyrosine-protein kinase Fer (Homo sapiens) (UniProt P16591). The settings on record: at 1 µM.
The target of assay [2] is Tyrosine-protein kinase Fes/Fps (Homo sapiens) (UniProt P07332). Particulars: at 0.1 µM.
Assay [3] has the same target. Particulars: at 1 µM.
In assay [4] the target is Fibroblast growth factor receptor 1 (Homo sapiens) (UniProt P11362). Particulars: at 0.1 µM.
The target is the same in assay [5]. The settings on record: at 1 µM.
Assay [6] concerns the target Fibroblast growth factor receptor 2 (Homo sapiens) (UniProt P21802). The settings on record: at 0.1 µM.
Assay [7] has the same target. Particulars: at 1 µM.
For assay [8], the target named is Fibroblast growth factor receptor 3 (Homo sapiens) (UniProt P22607). The settings on record: at 0.1 µM.
For assay [9] the target is unchanged. Particulars: at 1 µM.
The target in assay [10] is Fibroblast growth factor receptor 4 (Homo sapiens) (UniProt P22455). The settings on record: at 0.1 µM.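 Further: values are mean percent inhibition of FGFR4.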

Where “and” joins values, the source holds several entries; their conditions need not be identical. Identical values can stand only once.

Fibroblast growth factor receptor 2 (Homo sapiens), sequence (P21802 22-821 limits assumed): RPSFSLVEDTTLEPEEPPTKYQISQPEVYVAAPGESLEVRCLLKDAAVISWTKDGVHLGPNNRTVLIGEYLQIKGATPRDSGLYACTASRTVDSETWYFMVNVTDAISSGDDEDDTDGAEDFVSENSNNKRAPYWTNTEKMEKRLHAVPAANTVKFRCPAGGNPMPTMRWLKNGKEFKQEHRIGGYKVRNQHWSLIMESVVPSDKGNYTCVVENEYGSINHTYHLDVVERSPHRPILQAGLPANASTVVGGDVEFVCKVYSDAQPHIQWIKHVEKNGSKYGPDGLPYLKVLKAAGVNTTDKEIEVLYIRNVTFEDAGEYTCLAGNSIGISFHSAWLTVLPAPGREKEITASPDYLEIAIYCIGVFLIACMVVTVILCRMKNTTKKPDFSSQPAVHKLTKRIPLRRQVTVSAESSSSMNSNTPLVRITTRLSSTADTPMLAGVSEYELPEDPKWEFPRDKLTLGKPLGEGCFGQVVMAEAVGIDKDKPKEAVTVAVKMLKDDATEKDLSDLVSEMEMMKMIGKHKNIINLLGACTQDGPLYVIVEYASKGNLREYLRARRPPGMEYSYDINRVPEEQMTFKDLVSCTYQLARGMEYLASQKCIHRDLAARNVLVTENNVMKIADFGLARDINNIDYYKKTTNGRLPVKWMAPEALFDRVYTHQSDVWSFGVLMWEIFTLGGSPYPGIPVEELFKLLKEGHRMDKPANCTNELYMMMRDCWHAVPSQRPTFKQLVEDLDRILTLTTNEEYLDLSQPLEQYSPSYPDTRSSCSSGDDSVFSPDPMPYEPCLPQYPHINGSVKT
Tyrosine-protein kinase Fer (Homo sapiens), sequence (P16591 whole entry, looked up): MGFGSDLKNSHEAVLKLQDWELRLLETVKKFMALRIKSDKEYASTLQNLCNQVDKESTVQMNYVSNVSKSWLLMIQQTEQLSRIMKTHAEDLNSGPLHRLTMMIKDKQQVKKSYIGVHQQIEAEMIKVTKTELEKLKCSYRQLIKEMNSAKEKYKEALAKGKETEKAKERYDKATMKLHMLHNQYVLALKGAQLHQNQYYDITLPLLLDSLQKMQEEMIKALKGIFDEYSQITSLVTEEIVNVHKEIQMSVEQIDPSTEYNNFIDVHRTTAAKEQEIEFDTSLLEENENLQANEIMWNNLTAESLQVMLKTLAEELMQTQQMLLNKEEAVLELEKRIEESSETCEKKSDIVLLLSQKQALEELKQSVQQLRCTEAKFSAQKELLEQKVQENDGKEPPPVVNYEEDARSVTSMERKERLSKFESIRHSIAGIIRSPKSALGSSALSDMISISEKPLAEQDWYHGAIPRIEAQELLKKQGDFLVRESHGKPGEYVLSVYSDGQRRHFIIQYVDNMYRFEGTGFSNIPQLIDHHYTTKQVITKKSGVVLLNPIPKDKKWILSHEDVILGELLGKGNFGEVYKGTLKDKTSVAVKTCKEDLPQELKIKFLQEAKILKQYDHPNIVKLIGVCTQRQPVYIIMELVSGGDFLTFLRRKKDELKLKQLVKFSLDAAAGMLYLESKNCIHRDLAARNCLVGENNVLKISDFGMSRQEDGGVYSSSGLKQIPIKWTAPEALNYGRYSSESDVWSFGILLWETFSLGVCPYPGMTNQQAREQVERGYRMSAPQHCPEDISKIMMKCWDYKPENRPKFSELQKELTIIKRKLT
Fibroblast growth factor receptor 4 (Homo sapiens), sequence (P22455 22-802 limits assumed): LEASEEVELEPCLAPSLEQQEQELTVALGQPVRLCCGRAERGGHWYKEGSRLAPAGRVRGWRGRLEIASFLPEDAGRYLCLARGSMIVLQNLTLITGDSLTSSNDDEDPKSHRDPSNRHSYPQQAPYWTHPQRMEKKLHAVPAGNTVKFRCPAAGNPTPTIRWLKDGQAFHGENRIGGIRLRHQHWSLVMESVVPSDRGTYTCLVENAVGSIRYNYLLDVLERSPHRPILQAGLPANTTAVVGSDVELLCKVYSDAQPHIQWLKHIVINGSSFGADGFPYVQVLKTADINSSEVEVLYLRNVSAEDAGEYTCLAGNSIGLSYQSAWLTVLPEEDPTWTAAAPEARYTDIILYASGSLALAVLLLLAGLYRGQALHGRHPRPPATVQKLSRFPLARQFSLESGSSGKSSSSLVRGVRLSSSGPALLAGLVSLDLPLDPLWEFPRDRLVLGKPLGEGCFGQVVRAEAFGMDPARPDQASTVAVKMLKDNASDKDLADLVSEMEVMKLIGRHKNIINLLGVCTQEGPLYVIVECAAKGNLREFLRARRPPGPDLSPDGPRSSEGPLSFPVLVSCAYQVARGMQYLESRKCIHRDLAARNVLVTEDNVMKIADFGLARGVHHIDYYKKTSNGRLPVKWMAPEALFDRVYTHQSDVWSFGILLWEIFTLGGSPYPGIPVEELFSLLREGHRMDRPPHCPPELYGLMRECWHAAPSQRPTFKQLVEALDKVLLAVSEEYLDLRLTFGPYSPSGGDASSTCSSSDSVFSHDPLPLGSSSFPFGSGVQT
Fibroblast growth factor receptor 1 (Homo sapiens), sequence (P11362 22-822 limits assumed): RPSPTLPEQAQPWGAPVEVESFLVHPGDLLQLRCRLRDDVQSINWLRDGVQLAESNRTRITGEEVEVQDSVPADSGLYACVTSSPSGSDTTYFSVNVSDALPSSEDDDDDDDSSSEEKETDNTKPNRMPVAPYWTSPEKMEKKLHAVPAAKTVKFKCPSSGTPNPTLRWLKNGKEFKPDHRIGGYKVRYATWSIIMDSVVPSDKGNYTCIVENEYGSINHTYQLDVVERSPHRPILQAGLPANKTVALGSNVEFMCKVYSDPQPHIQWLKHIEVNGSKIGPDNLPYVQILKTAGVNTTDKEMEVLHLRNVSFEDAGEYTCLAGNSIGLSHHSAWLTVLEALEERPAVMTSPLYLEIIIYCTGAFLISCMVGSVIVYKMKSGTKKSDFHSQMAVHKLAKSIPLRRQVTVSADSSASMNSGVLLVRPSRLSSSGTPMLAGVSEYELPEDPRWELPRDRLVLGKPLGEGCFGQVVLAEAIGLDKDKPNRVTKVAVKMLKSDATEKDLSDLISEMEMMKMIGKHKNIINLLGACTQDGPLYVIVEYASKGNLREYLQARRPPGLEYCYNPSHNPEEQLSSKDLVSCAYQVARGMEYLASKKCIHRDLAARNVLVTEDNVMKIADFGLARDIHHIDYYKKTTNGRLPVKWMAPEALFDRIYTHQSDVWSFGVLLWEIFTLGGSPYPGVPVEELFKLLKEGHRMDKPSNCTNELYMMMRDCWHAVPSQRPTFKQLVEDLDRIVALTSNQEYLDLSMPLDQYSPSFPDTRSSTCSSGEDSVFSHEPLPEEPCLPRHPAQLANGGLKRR
Tyrosine-protein kinase Fes/Fps (Homo sapiens), sequence (P07332 whole entry): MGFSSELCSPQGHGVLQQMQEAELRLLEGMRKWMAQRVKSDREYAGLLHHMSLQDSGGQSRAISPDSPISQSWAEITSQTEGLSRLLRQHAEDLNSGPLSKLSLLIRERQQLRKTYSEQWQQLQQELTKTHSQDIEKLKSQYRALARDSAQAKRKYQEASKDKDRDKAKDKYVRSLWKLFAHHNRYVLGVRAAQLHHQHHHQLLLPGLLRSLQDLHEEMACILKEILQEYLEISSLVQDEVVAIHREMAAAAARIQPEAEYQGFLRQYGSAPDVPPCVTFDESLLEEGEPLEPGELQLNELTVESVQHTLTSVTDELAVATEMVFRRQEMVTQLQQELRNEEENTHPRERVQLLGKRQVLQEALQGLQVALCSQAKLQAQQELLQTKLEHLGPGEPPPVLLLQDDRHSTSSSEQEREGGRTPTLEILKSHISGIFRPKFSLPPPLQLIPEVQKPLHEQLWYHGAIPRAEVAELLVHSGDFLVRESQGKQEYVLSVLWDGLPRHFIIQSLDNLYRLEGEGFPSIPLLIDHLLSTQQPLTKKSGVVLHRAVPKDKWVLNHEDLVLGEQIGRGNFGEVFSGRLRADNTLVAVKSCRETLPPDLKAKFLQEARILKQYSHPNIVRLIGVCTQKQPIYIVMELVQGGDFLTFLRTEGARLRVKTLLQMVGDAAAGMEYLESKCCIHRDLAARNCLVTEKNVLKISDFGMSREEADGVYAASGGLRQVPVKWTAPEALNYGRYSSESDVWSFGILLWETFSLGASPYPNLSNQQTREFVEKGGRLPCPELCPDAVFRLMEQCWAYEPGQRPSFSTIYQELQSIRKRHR
Fibroblast growth factor receptor 3 (Homo sapiens), sequence (P22607 23-806 limits assumed): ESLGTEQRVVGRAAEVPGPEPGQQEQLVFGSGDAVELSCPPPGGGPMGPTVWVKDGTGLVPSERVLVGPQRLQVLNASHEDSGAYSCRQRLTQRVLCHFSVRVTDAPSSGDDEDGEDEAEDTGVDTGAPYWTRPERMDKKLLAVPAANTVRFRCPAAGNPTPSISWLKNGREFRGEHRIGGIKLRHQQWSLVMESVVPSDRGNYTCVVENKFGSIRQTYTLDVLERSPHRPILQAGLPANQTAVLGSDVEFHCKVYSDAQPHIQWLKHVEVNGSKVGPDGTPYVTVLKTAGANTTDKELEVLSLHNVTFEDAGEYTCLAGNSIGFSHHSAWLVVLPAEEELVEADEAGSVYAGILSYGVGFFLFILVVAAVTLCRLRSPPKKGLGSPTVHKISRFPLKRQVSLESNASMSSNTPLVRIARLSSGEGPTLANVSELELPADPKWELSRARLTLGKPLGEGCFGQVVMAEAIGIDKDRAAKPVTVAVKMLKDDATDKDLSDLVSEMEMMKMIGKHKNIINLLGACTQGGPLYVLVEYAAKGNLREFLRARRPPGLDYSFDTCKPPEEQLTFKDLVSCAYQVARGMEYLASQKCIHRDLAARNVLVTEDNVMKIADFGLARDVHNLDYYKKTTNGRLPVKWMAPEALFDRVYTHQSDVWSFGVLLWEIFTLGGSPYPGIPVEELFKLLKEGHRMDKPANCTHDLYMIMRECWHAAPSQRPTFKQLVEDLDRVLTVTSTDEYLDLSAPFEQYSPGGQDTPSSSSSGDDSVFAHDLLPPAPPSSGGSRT

Turning to `N#Cc1cccc(Nc2ncc(-c3ccccc3)o2)c1`, the inhibition in [1] is 5.33%; in [2], 0.93%; in assay [3] it was 1.79%; in [4], -4.35%; in assay [5], 2.95%; in assay [6], 2.66%. In addition, the inhibition is 7.1% in [7], 2.72% in [8], 4.48% in assay [9] and -2.65% in assay [10].
Regarding `Cc1ccc(-c2cc3c(NC(=O)C4CC4)ncnc3o2)cc1`, the inhibition in assay [1] was 6.82%; in [2] it was 4.78%; in assay [3] it was 7.73%; in [4], 7.46%; in assay [5], 5.81%; in assay [6], 6.04%. The inhibition turned out to be 10.7% in assay [7], 5.42% in assay [8], 5.53% in assay [9] and 1.15% in assay [10].
Consider `COc1cc(Nc2ncc(-c3ccccc3)o2)cc(OC)c1`, for which the inhibition in [1] was 3.14%; in assay [2], 3.89%; in assay [3], 3.89%; in [4], 2.6%; in [5], 7.89%; in assay [6], 3.62%. For the same molecule, the inhibition was 11.7% in [7], 1.91% in assay [8], 10.2% in [9] and -1.24% in assay [10].
`Cc1cc(O)cc(C)c1/C=C/c1cncc(C(=O)OC(C)(C)C)c1`: the inhibition was determined as 3.02% in assay [1]; 1.48% in [2]; 2.34% in [3]; 1.91% in assay [4]; 3.93% in [5]; 1.65% in [6]. The inhibition amounted to 5.08% in assay [7], 7.81% in assay [8], 7.63% in [9] and 1.4% in assay [10].
As to `COc1cccc(-n2ncc3c(N/N=C/c4ccc(C(=O)NCCN(C)C)cc4)ncnc32)c1`, the inhibition in assay [1] amounted to 1.12%; in [2] it was 1.87%; in [3], 3.63%; in [4], 4.74%; in [5] it was 9.7%; in assay [6] it was 5.08%. Also, the inhibition worked out at 10.7% in assay [7], 6.47% in [8], 9.95% in [9] and 0.01% in [10].
On to `Nc1ncnc2occ(-c3ccc(NC(=O)Nc4cc(C(F)(F)F)ccc4F)cc3)c12`, for which the inhibition in [1] was 29.4% and 17.7%; in assay [2] it was 1.99% and -1.17%; in [3] it was 3.25% and -0.8%; in [4], 3.81% and 0.38%; in assay [5], 29.8% and 19.3%; in [6] it was 14.1% and 7.78%. The inhibition in assay [7] was 52.2% and 43.8%; in assay [8], 6.93% and 1.4%; in [9], 34.3% and 17.9%; in assay [10] it was 2.49% and 0.65%.
Turning to `N#Cc1ccc2c(-c3ccnc(NC4CC4)n3)c(-c3ccc(F)cc3)nn2c1`, the inhibition in [1] is -0.62%; in assay [2] it was 1.05%; in assay [3], 1.43%; in [4], -2.46%; in assay [5], 1.96%; in assay [6], 1.16%. Moreover, the inhibition in assay [7] was 2.21%; in [8], 1.76%; in assay [9], 1.06%; in assay [10] it was 1.18%.
For `FC(F)(F)CNc1nccc(-c2cnn3ncccc23)n1`, the inhibition in assay [1] came out at 0.92%; in assay [2], 2.11%; in assay [3], 1.66%; in assay [4] it was 4.83%; in [5], 2.89%; in assay [6], 4.25%. In addition, the inhibition in assay [7] worked out at 3.09%; in [8] it was 3.73%; in [9] it was 2.58%; in assay [10] it was 1.62%.
Consider `CCS(=O)(=O)c1ccc(OC)c(Nc2ncc(-c3cccc(F)c3)o2)c1`, for which the inhibition in [1] is 8.9%; in assay [2], 4.72%; in assay [3], 4.79%; in [4], 12.7%; in assay [5], 46.2%; in assay [6] it was 40.5%. Besides, the inhibition in [7] amounted to 69.8%; in assay [8] it was 52.9%; in assay [9], 77.3%; in [10] it was 5.31%.
For `CS(=O)(=O)CCNCc1ccc(-c2ccc3ncnc(Nc4ccc(OCc5cccc(C(F)(F)F)c5)cc4)c3c2)o1`, the inhibition was 0.74% in [1]; 3.52% in assay [2]; 4.12% in assay [3]; 6.33% in [4]; 10.8% in assay [5]; 6.07% in assay [6]. For the same molecule, the inhibition in assay [7] worked out at 14.2%; in assay [8] it was 9.13%; in assay [9], 10.7%; in assay [10], 4.16%.
In the case of `COc1ccc(Nc2ncc(-c3ccccc3)o2)cc1OC`, the inhibition in [1] was 4.34%; in assay [2] it was 0.6%; in [3], 3.66%; in [4], -3.4%; in [5] it was 5.44%; in assay [6], 1.29%. Moreover, the inhibition in assay [7] was 19.4%; in assay [8], 2.32%; in [9] it was 13.2%; in assay [10], 0.41%.
As to `NC(=O)c1ccc2c(-c3ccnc(NCCCO)n3)c(-c3ccc(F)cc3)nn2c1`, the inhibition in [1] worked out at 6.71%; in assay [2] it was 3%; in assay [3] it was 5.19%; in [4], 8.04%; in [5] it was 8.15%; in assay [6], 4.29%. Moreover, the inhibition came to 9.62% in [7], 5.45% in assay [8], 7.13% in assay [9] and 0.14% in assay [10].
Take `NS(=O)(=O)c1ccc(N/N=C2\C(=O)Nc3ccc(C(=O)NCc4ccncc4)cc32)cc1`: the inhibition in assay [1] came to 5.14%; in assay [2] it was 2.4%; in [3], 1.67%; in [4], 3.12%; in assay [5], 5.51%; in [6], 1.27%. Also, the inhibition in [7] was 11.9%; in [8], 4.61%; in [9], 8.12%; in [10], -2.09%.
For `CNC(=O)c1sc(-n2cnc3cc(OC)c(OC)cc32)cc1OCc1ccccc1C(F)(F)F`, the inhibition is 5.74% in assay [1]; 3.32% in assay [2]; 3.26% in [3]; -4.6% in [4]; 7.69% in assay [5]; 4.22% in assay [6]. Further, the inhibition was 7.4% in assay [7], 2.02% in [8], 7.23% in [9] and 0.59% in assay [10].
Turning to `COc1ccccc1-c1cc(/C=C2\C(=O)Nc3ncc(Br)cc32)cc(Br)c1O`, the inhibition in [1] was 9.31%; in [2], 3.24%; in [3], 4.41%; in assay [4], 3.85%; in assay [5], 14%; in [6] it was 6.66%. Further, the inhibition was 18% in assay [7], 8.55% in [8], 14% in [9] and -0.86% in [10].
Regarding `CCCNc1cccc(-n2ncc3c(N/N=C/c4ccncc4)ncnc32)c1`, the inhibition in [1] came to 9.15%; in assay [2], 2.38%; in assay [3], 5.6%; in [4] it was 0.48%; in [5], 3.31%; in assay [6], 2.19%. Further, the inhibition in [7] is 19.4%; in assay [8], 0.74%; in assay [9], 8.88%; in assay [10] it was -1.49%.

The values above are taken from ChEMBL document CHEMBL1961873, “Compounds: GSK PKIS; Assays: Nanosyn kinase panel” (2012).
